Measured values reported in PubChem BioAssay (NCI).
Compounds without any hit were thinned out: in the full panel of roughly 79,000, 15% have a hit. A number with no mark means an inactive call. Activity calls are given as the source filed them. No stated cut-off is given here; in the data, active means growth inhibition above about 70%; inactive means the rest.

Assays:
[1] = NCI Yeast Anticancer Drug Screen. Data for the rad50 strain (AID 155);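 further: 0% = growth of vehicle-only cultures of the same strain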; details: S. cerevisiae rad50 strain growth inhibition, active compounds read high
Method in brief: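 Yeast carrying a defined DNA repair defect were exposed to test compounds, and growth was compared with vehicle-treated controls to give percent inhibition.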

[2] = NCI Yeast Anticancer Drug Screen. Data for the mec2-1 strain (AID 157); details: S. cerevisiae mec2-1 strain, active compounds read high
Method in brief: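 Cells of the genetically defined mec2-1 yeast strain are incubated with test compound. Inhibition of growth is calculated against vehicle-treated controls.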

[3] = NCI Yeast Anticancer Drug Screen. Data for the sgs1 mgt1 strain (AID 161);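 further: 0% = growth of cultures given vehicle only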; details: S. cerevisiae sgs1 mgt1 strain, active compounds read high
Method in brief: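 Mutant yeast exposed to compound; growth scored against vehicle-only wells.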

[4] = NCI Yeast Anticancer Drug Screen. Data for the cln2 rad14 strain (AID 165);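 further: 0% = growth equal to vehicle treated cultures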; details: S. cerevisiae cln2 rad14 strain, active compounds read high
Method in brief: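 The screen exposed genetically defined yeast (cln2 rad14) to test compounds and scored growth inhibition relative to vehicle-treated controls.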

[5] = NCI Yeast Anticancer Drug Screen. Data for the bub3 strain (AID 167); details: S. cerevisiae bub3 mutant strain, active compounds read high
Method in brief: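 Compounds were applied to a genetically altered yeast strain carrying a cell-cycle control defect. Growth inhibition was scored against vehicle-treated controls.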

[6] = NCI Yeast Anticancer Drug Screen. Data for the mlh1 rad18 strain (AID 175); details: S. cerevisiae mlh1 rad18 strain growth inhibition, active compounds read high
Method in brief: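 Compound-treated yeast growth, normalised to vehicle controls. Strain bears defined DNA repair mutations.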

[7] = at 5.0 µM (retest, dose inferred, filed as 0.5)
[8] = at 50.0 µM (retest, dose inferred, filed as 5.0)

| Structure (SMILES) | growth inhibition [1, 7] | growth inhibition [1, 8] | growth inhibition ([1]; at 50.0 µM) | growth inhibition [2, 7] | growth inhibition [2, 8] | growth inhibition ([2]; at 50.0 µM) | growth inhibition [3, 7] | growth inhibition [3, 8] | growth inhibition ([3]; at 50.0 µM) | growth inhibition [4, 7] | growth inhibition [4, 8] | growth inhibition ([4]; at 50.0 µM) | growth inhibition [5, 7] | growth inhibition [5, 8] | growth inhibition ([5]; at 50.0 µM) | growth inhibition [6, 7] | growth inhibition [6, 8] | growth inhibition ([6]; at 50.0 µM) |
| --- | --- | --- | --- | --- | --- | --- | --- | --- | --- | --- | --- | --- | --- | --- | --- | --- | --- | --- |
| Cc1cc(N(CCCl)CCCl)ccc1C=Nc1ccc(-c2csc(COc3ccccc3)n2)c(Cl)c1 | 4% | 93% (active) | 94% (active) | -13% | 90% (active) | 95.6% (active) | 23% | 95% (active) | 95% (active) | -10% | 94% (active) | 89.1% (active) | 6% | 91% (active) | 90.3% (active) | 52% | 94% (active) | 94.5% (active) |
| CC(=O)OC1CCC2(C)C3=C(CCC2C1(C)C)C1(C)CCC(C(C)CCC2NC2(C)C)C1(C)CC3 (configuration not stated) | -22% | 86% (active) | 22.6% | 3% | 66% | 2.5% | 23% | 98% (active) | 95.8% (active) | 2% | 23% | -29.1% | -1% | 79% (active) | 10.8% | 6% | 84% (active) | 11.2% |
| C[C@]12CC/C(=N\NC(=O)c3ccncc3)C[C@@H]1CC[C@@H]1[C@@H]2CC[C@]2(C)[C@@H](O)CC[C@@H]12 | 0% | 52% | 68.9% | 5% | 54% | 29.1% | 13% | 65% | 77.3% (active) | 6% | 8% | 66.8% | 2% | 37% | 35% | 10% | 46% | 59.1% |
| CC(=O)O.[Au].c1ccc([PH+](c2ccccc2)c2ccccc2)cc1 | 99% (active) | 98% (active) | 98.2% (active) | 98% (active) | 98% (active) | 98.2% (active) | 99% (active) | 55% | 98% (active) | 99% (active) | 96% (active) | 98% (active) | 100% (active) | 98% (active) | 98.2% (active) | 99% (active) | 97% (active) | 97.6% (active) |
| N#CC(=C=N)N=C(F)C(C#N)=C(C#N)C#N | -1% | 68% | 87% (active) | -2% | 88% (active) | 82.6% (active) | 13% | 86% (active) | 73.2% (active) | 7% | 94% (active) | 90.3% (active) | 6% | 77% (active) | 86.8% (active) | 25% | 93% (active) | 94.8% (active) |
| C[CH2][Pb]([CH2]C)([CH2]C)[n]1cnc2ccccc21 | 4% | 87% (active) | 66% | 2% | 98% (active) | 74% (active) | 5% | 97% (active) | 82.2% (active) | -3% | 62% | 41.8% | 2% | 97% (active) | 80.3% (active) | 4% | 98% (active) | 79% (active) |
| O=P(Nc1cccc(Cl)c1)(Oc1ccccc1)N(CCCl)CCCl (configuration not stated) | 40% | 40% | 90.2% (active) | 30% | 30% | 90.2% (active) | 43% | 43% | 92.1% (active) | 20% | 20% | 89.8% (active) | 26% | 26% | 88.7% (active) | 21% | 21% | 88.2% (active) |
| COc1c(O)c2c(c3cc(C(=O)N4CCc5c4c(O)c(OC)c4[nH]c(C(=O)N6CC7CC78C6=CC(=O)c6[nH]cc(C)c68)cc54)[nH]c13)CCN2C(N)=O (configuration not stated) | 97% (active) | 97% (active) | 89.8% (active) | 98% (active) | 98% (active) | 93% (active) | 96% (active) | 96% (active) | 90.5% (active) | 95% (active) | 95% (active) | 89% (active) | 94% (active) | 96% (active) | 91% (active) | 98% (active) | 97% (active) | 89.5% (active) |
| N#C[S-].[Ce+3].c1ccc(-c2ccccn2)nc1.c1ccc(-c2ccccn2)nc1.c1ccc(-c2ccccn2)nc1 | 63% | 98% (active) | 91.5% (active) | 43% | 99% (active) | 94% (active) | 51% | 99% (active) | 92.9% (active) | 31% | 93% (active) | 91.5% (active) | 55% | 98% (active) | 92.3% (active) | 63% | 98% (active) | 91.4% (active) |
